Experimental data published in PubChem BioAssay AID1159580 (chemical genetic matrix, 2015).
About 2,000 (36%) of roughly 5,500 compounds were called active. About 18% were inconclusive and are not listed. Cut-off read from the data, not from the text of the source: active = normalized growth mostly below about 0.91 (no sharp cut-off); inconclusive = no clear call, values can overlap the other calls; inactive = mostly above about 0.92. The list shows a part of the results.

Test: chemical genetic growth profiling, strain panel (AID 1159580);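 note: tested at 20 µM; growth read once vehicle control cultures reached saturation at 30 °C; 1 = growth at the plate median or of vehicle wells; lower values mean less growth of the strain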
Details: S. cerevisiae deletion strains, growth OD

Measured: normalized growth

NC/C=C/C(=O)O
inactive: locus YAL013W, strain DEP1, stronger effect = lower value 1.02 | locus YAL021C, strain ccr4, stronger effect = lower value 0.968 | locus YAL026C, strain drs2, stronger effect = lower value 0.997 | locus YAL030W, strain snc1, stronger effect = lower value 1 | locus YAL040C, strain CLN3, stronger effect = lower value 0.998 | locus YBL061C, strain skt5, stronger effect = lower value 1.01 | locus YBR009C, strain hhf1, stronger effect = lower value 1.01 | locus YBR021W, strain FUR4, stronger effect = lower value 1.01 | locus YBR023C, strain chs3, stronger effect = lower value 1 | locus YBR171W, strain sec66, stronger effect = lower value 0.985 | locus YBR229C, strain ROT2, stronger effect = lower value 1.01 | locus YBR231C, strain swc5, stronger effect = lower value 1.02 | locus YBR279W, strain paf1, stronger effect = lower value 1.01 | locus YCL011C, strain gbp2, stronger effect = lower value 0.983 | locus YCL016C, strain dcc1, stronger effect = lower value 1.01 | locus YCL029C, strain bik1, stronger effect = lower value 1.02 | locus YCL061C, strain MRC1 (second series), stronger effect = lower value 1 | locus YCL061C, strain MRC1, stronger effect = lower value 0.987 | locus YCL069W, strain vba3, stronger effect = lower value 0.992 | locus YCR088W, strain abp1, stronger effect = lower value 0.986 | locus YDL005C, strain med2, stronger effect = lower value 1.01 | locus YDL035C, strain GPR1, stronger effect = lower value 1.04 | locus YDL040C, strain nat1, stronger effect = lower value 1 | locus YDL074C, strain BRE1, stronger effect = lower value 0.986 | locus YDL101C, strain DUN1, stronger effect = lower value 1 | locus YDL134C, strain PPH21, stronger effect = lower value 1.01 | locus YDL185W, strain tfp1, stronger effect = lower value 1.02 | locus YDL192W, strain arf1, stronger effect = lower value 1.01 | locus YDR001C, strain nth1, stronger effect = lower value 0.987 | locus YDR069C, strain doa4, stronger effect = lower value 1.03 | locus YDR101C, strain arx1, stronger effect = lower value 1.02 | locus YDR137W, strain rgp1, stronger effect = lower value 1.01 | locus YDR150W, strain NUM1, stronger effect = lower value 1.01 | locus YDR159W, strain sac3, stronger effect = lower value 1.02 | locus YDR162C, strain NBP2, stronger effect = lower value 0.986 | locus YDR195W, strain ref2 1.01 | locus YDR297W, strain sur2, stronger effect = lower value 1.01 | locus YDR318W, strain mcm21, stronger effect = lower value 1.05 | locus YDR334W, strain swr1, stronger effect = lower value 1 | locus YDR335W, strain msn5, stronger effect = lower value 1.01 | locus YDR363W, strain ESC2, stronger effect = lower value 0.999 | locus YDR388W, stronger effect = lower value 1.01 | locus YDR392W, strain spt3, stronger effect = lower value 0.965 | locus YDR502C, strain sam2, stronger effect = lower value 0.999 | locus YEL003W, strain gim4, stronger effect = lower value 0.99 | locus YEL037C, strain rad23, stronger effect = lower value 0.982 | locus YEL061C, strain CIN8 (second series), stronger effect = lower value 0.99 | locus YEL061C, strain CIN8, stronger effect = lower value 1.01 | locus YER002W, strain NOP16, stronger effect = lower value 0.975 | locus YER015W, strain faa2, stronger effect = lower value 1.01 | locus YER016W, strain bim1, stronger effect = lower value 1.02 | locus YER110C, stronger effect = lower value 1.02 | locus YER111C, strain swi4, stronger effect = lower value 0.98 | locus YER155C, strain BEM2 (second series), stronger effect = lower value 1.01 | locus YER155C, strain BEM2, stronger effect = lower value 0.999 | locus YER167W, strain BCK2, stronger effect = lower value 1.05 | locus YFR010W, strain ubp6, stronger effect = lower value 1.01 | locus YGL078C, strain dbp3, stronger effect = lower value 0.994 | locus YGL086W, strain mad1, stronger effect = lower value 1.04 | locus YGL167C, strain pmr1, stronger effect = lower value 1.01 | locus YGL173C, strain kem1, stronger effect = lower value 1.01 | locus YGL227W, strain vid30, stronger effect = lower value 0.988 | locus YGL240W, strain doc1, stronger effect = lower value 1.02 | locus YGL248W, strain PDE1, stronger effect = lower value 1.01 | locus YGL253W, strain hxk2, stronger effect = lower value 1 | locus YGR078C, strain PAC10, stronger effect = lower value 1.01 | locus YGR135W, strain pre9, stronger effect = lower value 0.996 | locus YGR229C, strain SMI1, stronger effect = lower value 1.01 | locus YGR252W, strain gcn5, stronger effect = lower value 1.03 | locus YHR013C, strain ard1, stronger effect = lower value 0.999 | locus YHR027C, strain rpn1, stronger effect = lower value 1.01 | locus YHR030C, strain SLT2, stronger effect = lower value 1.01 | locus YHR079C, strain IRE1 (second series), stronger effect = lower value 1.01 | locus YHR094C, strain hxt1, stronger effect = lower value 1.01 | locus YHR129C, strain ARP1, stronger effect = lower value 1.02 | locus YHR142W, strain chs7, stronger effect = lower value 0.975 | locus YHR200W, strain rpn10, stronger effect = lower value 1.02 | locus YIL066C, strain RNR3, stronger effect = lower value 1.02 | locus YIL073C, strain SPO22, stronger effect = lower value 1.13 | locus YIL125W, strain kgd1, stronger effect = lower value 1.01 | locus YIR030C, strain dcg1, stronger effect = lower value 1.02 | locus YJL092W, strain hpr5, stronger effect = lower value 0.984 | locus YJL095W, strain BCK1 (second series), stronger effect = lower value 1.01 | locus YJL095W, strain BCK1, stronger effect = lower value 1.03 | locus YJL115W, strain asf1, stronger effect = lower value 0.994 | locus YJL129C, strain trk1, stronger effect = lower value 0.994 | locus YJL134W, strain LCB3, stronger effect = lower value 1.01 | locus YJL154C, strain vps35, stronger effect = lower value 0.987 | locus YJL164C, strain tpk1, stronger effect = lower value 0.989 | locus YJL166W, strain qcr8, stronger effect = lower value 1.02 | locus YJL168C, strain set2, stronger effect = lower value 1 | locus YJL187C, strain SWE1 (second series), stronger effect = lower value 1.01 | locus YJL187C, strain SWE1, stronger effect = lower value 1.02
